This passage reports growth results from PubChem BioAssay (NCI).

Compounds without any hit were thinned out: in the full panel of roughly 83,000, 20% have a hit.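 Assay: single dose, 48 h. Readout: percent growth (0 = no net growth; negative = cell death). Active: <10.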 Values without a mark were called inactive. Calls of active or inactive are those of the source.

Test systems include DU-145 prostate; K-562 leukemia; MDA-MB-231 breast; RXF 393 renal; SF-268 CNS; SF-295 CNS; SF-539 CNS; UACC-257 melanoma; M14 melanoma; MALME-3M melanoma.
Assay in all cases: NCI-60 one-dose screen, 48 h (100 = growth as untreated, 0 = no growth, -100 = all killed)
Conditions in all cases: 10 µM unless noted

On to `COc1ccc(Cn2cc3c(c2-c2cc(OC)c(OC)c(OC)c2)CCc2cnoc2-3)cc1`, for which the growth with DU-145 prostate is 20.2%; with K-562 leukemia, 14.6%; in the test on MDA-MB-231 breast, 14%; with RXF 393 renal, 17.1%; with SF-268 CNS it was 40.9%; in the test on SF-295 CNS it was 1.12% (active). Moreover, the figures for the growth in the test on SF-539 CNS, with UACC-257 melanoma and in the test on M14 melanoma were 2.64% (active), 67.6% and 7.62% (active), respectively.
Take `O=[N+]([O-])c1ccc(/C=C/C2(CCl)OCCO2)cc1`: the growth with DU-145 prostate is 114%; in the test with K-562 leukemia, 65.7%; in the test with MDA-MB-231 breast, 114%; in the test with RXF 393 renal, 104%; with SF-268 CNS it was 115%; with SF-539 CNS, 104%. Moreover, the growth in the test on UACC-257 melanoma was 93.6%; with M14 melanoma, 95.2%.
For `CN1C=CN(Cc2ccc(-c3ccccn3)nc2)[CH-]1.CN1C=CN(Cc2ccc(-c3ccccn3)nc2)[CH-]1.[Au+3]`, the growth in the test on K-562 leukemia was 21.9%; with MALME-3M melanoma, 21.5%; with MDA-MB-231 breast, 28.1%; in the test on RXF 393 renal, 19.5%; in the test on SF-268 CNS, 44.1%; in the test with SF-295 CNS, 17.3%. The growth in the test on SF-539 CNS was 17.4%; in the test with UACC-257 melanoma, 2.13% (active); in the test with M14 melanoma, 35.6%.
